In all, about 25,000 sequences were measured (“ln(normalized median fluorescence intensity)”: median about 9.3, highest 2% from about 10 on). The sample holds the highest values, similar sequences and a random draw of the others, so the mix is not that of the screen.
test system: PF3D7_0420300 AP2 domain 1 (GST-tagged); experiment: gcPBM binding intensity (ln(normalized median fluorescence intensity)); higher = stronger DNA binding
How it was run: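 Alexa488 anti-GST antibody, scanned at 488 nm, detected GST-tagged P. falciparum DNA-binding domains that had been expressed in E. coli and incubated for 1 h on an Agilent 4 × 180k array. The array carried primer-extended double-stranded 36-bp intergenic genomic probes and negative controls. Binding intensity is the highest Masliner-normalised natural-log median intensity across replicate spots of either orientation of each probe.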

Row | Sequence | gcPBM binding intensity (ln)
1 | CTTATATATACATATACACACACACCCATATATATA [CACACA_site8705] | 10.1
2 | TATAGATACCTATACACACACACACGGACATATATA [CACACA_site7585] | 10.2
3 | CGCAACACTATTTGGGTGCTCTTCAAAAAAAAAAAA [GTGCAC_site9598] | 8.56
4 | AGATAAAAAAAGTACACACACACATATATTTATATA [CACACA_site7437] | 10.1
5 | TTGTTATAGAAGCATTCACACACACCCATACATACA [CACACA_site8414] | 9.87
6 | TTTTCAAAATAATATTATATCAAATGCTAAAAAGAA [TGCATGCA_negctrl_site588] | 8.96
7 | AAAAAAAAAAAAAACACACACACACCCAAATACATA [CACACA_site708] | 9.87
8 | ATATTATATATATACACACACACATGCATGCACCTA [CACACA_site106] | 10.2
9 | AGAAAAAAACAACATGCACACGCACCCACAAAAAAA [CACACA_site7908] | 9.71
10 | AAAAAAAAAAAAAAAACACACATACACCCAGACACA [CACACA_site5807] | 9.6
11 | AACAAATACGGACACACACACACACTAGAAAAAAAA [CACACA_site4442] | 10.2
12 | TATATACACATATATACACACACATATATATATATA [CACACA_site9127] | 9.79
13 | AATACATATAAAAGTACACACACACCCATATATATA [CACACA_site8220] | 10.2
14 | TACATACACAGACACACACACATATAAATATAAATA [CACACA_site7641] | 9.95
15 | AATAAAATAAAATACACACATACATACATACAAATG [CACACA_site2438] | 10.2
16 | TATATAAATAAACACACACACACCTTATAATTATTA [CACACA_site9345] | 9.93
17 | TCACCATATAAACGTGCACACTACAAAAATATATAA [CACACA_site5413] | 9.26
18 | AGGATAAAAGTTATGGTGCATTAACCTATTTAAATA | 9.14
19 | CACGCGCCCGGACACACACACACACCCATATATATA [CACACA_site5251] | 10.2
20 | AAAAAAAAAAAAAGTACACACATACAGATAAATATA [CACACA_site5067] | 9.66
21 | AACATTATAGGACACACACACACATATATATATATA [CACACA_site4721] | 10.2
22 | TTAAAAAAAAAACACACACACATACCCATATATATA [CACACA_site5768] | 9.97
23 | AAAAAAAAAAATTACACACATACATATAATAATAAT [CACACA_site2193] | 9.85
24 | CTGTCTGCAGATATGGTGCATTTGTAAGATCTTACA [GTGCAC_site9870] | 9.13
25 | TACATATTTATATACACACACACACGGATATTTATA [CACACA_site7239] | 10.3

Row | Sequence | gcPBM binding intensity (ln)
26 | TATTAAACTAAATGTAGTACATACACAAAAGAAACC [XGTACX_site606] | 9.75
27 | TTTTTTTTTTTTTTTGCACACACCATATTTATAGAA [CACACA_site3310] | 9.46
28 | AATCACCAAATATGTACACACCTTAACATGTTTATA [CACACA_site5180] | 9.64
29 | TATATACATACATATACACACATATATATATATATA [CACACA_site401] | 9.44
30 | GATAATACATAAATTTATAAGTGGAAGAATAAATAA [CACACA_negctrl_site698] | 9.32
31 | AGTATACATATATATACACACACACCGATATATATA [CACACA_site8357] | 10.1
32 | TGGTAATACACATACACACACACATACACATATATA [CACACA_site7312] | 10.2
33 | TTTTTTTTTTTTAATTAACACACATAAATATATATA [CACACA_site9077] | 9.11
34 | AACACAAATAAGTATTTGGATTATATTACATTTATA [CACACA_negctrl_site465] | 9.18
35 | ATATAAAATATTACGTGTACACATAAATAAAAATAA [XGTACX_site3746] | 9.41
36 | AATTAATATTTAAATTGTACATGAACATTTTAATGT [XGTACX_site462] | 8.97
37 | CACGCATACAGACACACACACACACCGATATATATA [CACACA_site8113] | 10.3
38 | AAAAAAAAATTGTGTACACATAATTATATCATATGT [CACACA_site4500] | 9.3
39 | CGCGCACACGGACACACACACACACGGATATAAATA [CACACA_site7102] | 10.2
40 | AATAAATATATATTCACACACAAACATATATATATA [CACACA_site4023] | 9.71
41 | TATATTTTATATATGGTGCAACTTTTATTTAAATAA | 8.77
42 | AACACCCAAAAACACACACACATACATACATACATA [CACACA_site4411] | 9.98
43 | CATACACAGAAACACACACACATATATATATATATA [CACACA_site4519] | 9.79
44 | AAAATGAATATAATGACGCACACTTAAAATTGTTAA [CACACA_site2509] | 9.29
45 | TGAATATTCATGTGTGTGCGCATGTTGTTAGACCAT [GTGCAC_site9869] | 9.69
46 | CACAAAAATAAATATAAACACACAATAAATAAATAA [CACACA_site8197] | 9.75
47 | ATATATCTGTATGGCACACACGGATAAATATATATA [CACACA_site4668] | 9.52
48 | CGTTTTCTATATCATTGTACATATTCATGTGTAAAT [XGTACX_site2741] | 9.24
49 | TTTTCTTTCTTGTTTCGTATATTATAAAAAAAAAAG [CACACA_negctrl_site854] | 8.96
50 | TTGCATATTTCTAATTGTACATTATTTTATTTTATA [XGTACX_site8451] | 9.45

Row | Sequence | gcPBM binding intensity (ln)
51 | ATAATCCTTAAACACACACACACACTAATAAATAAA [CACACA_site8052] | 10.2
52 | AAAAAAAAAAAAAACACACACACAAAATAAACAAAC [CACACA_site2720] | 10.3
53 | TCATAAATTAAACACACACACACATCTGGATACCCC [CACACA_site9096] | 10.3
54 | ATATATATATATAACACACGCAAAAAAATTAAATAA [CACACA_site1400] | 9.69
55 | ATATATATATATATATATATAATAAAAGATCATTTA [XGTACX_negctrl_site371] | 9.09
56 | TATATATATATAAACGCATGTAATTTATACACACAT [TGCATGCA_site946] | 9.41
57 | ATTCACTAAAAAATTGCATGCAATAAATTTTTTTTT [TGCATGCA_site962] | 8.91
58 | AAAAAAAAAAAACACACACACACATACAAAATATAT [CACACA_site1448] | 10.3
59 | ACCATATAAATAAACACACACACACCCATATATATA [CACACA_site2321] | 10.2
60 | ACCAAAAAAAAAAAAAAAAAAATATACATATATATA [GTGCAC_negctrl_site582] | 9.05
61 | ATATTATAATTAAAACGTACGTATTTATGAATTCAT [XGTACX_site1047] | 9.16
62 | CATTTTAAAACAGACACACACCAAAAAAAAAAAAAA [CACACA_site6259] | 9.4
63 | TAAATACAAAAATGCACACGAAAAGTAATATATATA [CACACA_site6151] | 9.64
64 | CACACGCACGGACACACACACATATAAAATCTATAT [CACACA_site6428] | 9.91
65 | CATACATACAGACACACACACATATAAATACATACA [CACACA_site6533] | 10
66 | AAACCGTGGGAGCACACACACACACCCACCCATATA [CACACA_site332] | 10.2
67 | AATAGTAAAAGATATACACACACCAAAAAATATAAT [CACACA_site5293] | 9.99
68 | AAAAAGTGACTCCTTACACACTTTACATAATTTAGT [CACACA_site4606] | 9.46
69 | TACTTACAGATAATAACACACAAGAAAAAAATAAAA [CACACA_site4716] | 9.8
70 | ATAAAAATAAAAAGTGTGCACACAAAAATATATATA [GTGCAC_site9931] | 9.9
71 | ACAAATAAATAAAAAACACACACAAATAAATAAATA [CACACA_site8708] | 10.1
72 | ATAATTATATTTTATTCACACATCGTTATATAGTAA [CACACA_site4743] | 9.31
73 | TAGAAGCAGAAACACACACACATACATACACATACA [CACACA_site1467] | 9.99
74 | GTATACATGCAAATTTTTATTTACAACCCCAAAAAG [XGTACX_negctrl_site255] | 9.23
75 | TTGTACTACAATCCTTTATTTATTTAAACCTGTATG [CACACA_negctrl_site428] | 9.14

Row | Sequence | gcPBM binding intensity (ln)
76 | TAGAATAATCTATAAACACACAAACCCAACAAAAGA [CACACA_site6132] | 9.86
77 | AAATTTGGCAGACACACACACACACGCACACGCACA [CACACA_site6423] | 10.3
78 | ATAGTAATAGAATGATTGCACTTAAATTTTCCCTCT | 9.19
79 | TATTTATGTATATGCTGTACGCATTTGTGAAACATA [XGTACX_site4688] | 9.06
80 | AATGCTATCATTAATGCACACATTTAAACTTAATAT [CACACA_site5878] | 9.36
81 | TAAACAGACATACATACACACATACATACAGACATA [CACACA_site6997] | 9.88
82 | TATACATAGAAACACACACACATAAATAAATATATA [CACACA_site1342] | 10.1
83 | CTAGCAAATACATACACACACACACCGATACATATA [CACACA_site9164] | 10.2
84 | TATACATACATACATACACACACACCGATATATACA [CACACA_site8184] | 10.2
85 | TAATAATAGAAACACACACACATAGACATATATATA [CACACA_site1307] | 10.1
86 | TATATATATATATACACACACACACCGATATATATA [CACACA_site8813] | 10.2
87 | TAAATGTAAAACGAAATGCACACTATGGAAAATATA [CACACA_site724] | 9.66
88 | AACAAACACAGACACACACACACACTAATATGATTA [CACACA_site8770] | 10.2
89 | GTTTAACTGTTTTATACACACAATGTATCCAATAAA [CACACA_site5612] | 9.49
90 | AATAAATATAAAAATGCACACACACTAATAAAAAAA [CACACA_site8201] | 10.2
91 | TTTATTAATTTATAGTGTACATATTAATAATATATT [XGTACX_site7949] | 9.09
92 | ATGGGTATATTTCCACGTACAAAAAATCCGAATTGC [XGTACX_site1490] | 9.23
93 | TTTTTATATTTTATTAGTACTTATTATATATATAAT [XGTACX_site4900] | 9.26
94 | TGTGTCAAGTTTAATAAACGCATATAATATATATGA [CACACA_negctrl_site607] | 8.93
95 | AATTAGATACTAACAAGTACATATATATATATATAT [XGTACX_site2252] | 9.59
96 | ATGGTAGTGATTAAAAGTACACGTAATTGTAAAAAT [XGTACX_site387] | 9.45
97 | CCTAAATAATATCTATCACACACGCATATATACATA [CACACA_site8838] | 9.56
98 | CATACAGATATATATACACACATACAGATAAATACA [CACACA_site4592] | 9.83
99 | CATATTAAAAATACATGTACATATATATTTAATATA [XGTACX_site8580] | 9.08

Source: the supplement of paper PMC11417369
